From PubChem BioAssay (NCI)
Compounds without any hit were thinned out: in the full panel of roughly 83,000, 20% have a hit.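 Cells were grown in 96-well plates and exposed to the test compound at a single concentration for 48 hours; results are reported as percent growth, with values below 10 considered active.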 Activity calls are given as the source filed them.

System: HL-60(TB) leukemia
Assay: NCI-60 one-dose screen, 48 h (100 = growth as untreated, 0 = no growth, -100 = all killed)
Conditions: 10 µM unless noted

SMILES | growth
CC1=CC=C(NC(=O)/C=C/c2ccccc2)CC1Nc1nccc(-c2cccnc2)n1 (stereo not drawn) | -0.0857% (active)
O=C1/C(=C/c2ccc(Cl)c(Cl)c2)CN(C(=O)CCN2CCC(=NO)CC2)C/C1=C\c1ccc(Cl)c(Cl)c1 | -16% (active)
COC(=O)c1ccc2[nH]c(O)c(C(=Nc3ccc(N(C)C(=O)CN4CCN(C)CC4)cc3)c3ccc(OC)cc3)c2c1 | -13.8% (active)
O=S(=O)(NCCCNc1nccc(-c2c(-c3cccc(F)c3)nc3sccn23)n1)c1cccc2ccccc12 | 53.9% (inactive)
c1cc2ccc3cc2cc1CNCCOCCNCc1ccc2ccc(cc2c1)CNCCOCCNC3 | 15.9% (inactive)
C=C(C)[C@@H]1CC[C@]2(C(=O)N3CCN(C)CC3)CC[C@]3(C)[C@H](CC[C@@H]4[C@@]5(C)C/C(=C/c6ccc(C(F)(F)F)cc6)C(=O)C(C)(C)[C@@H]5CC[C@]43C)[C@@H]12 | 94.1% (inactive)
O=C(Nc1ccccc1[N+](=O)[O-])c1ccc(Cl)c(Cl)c1 | 90.2% (inactive)
Nc1c(Cl)cc([N+](=O)[O-])cc1Br | 101% (inactive)
CC(=O)OCCCCCCn1c2ccccc2c2c3c(c4c5ccccc5n(C)c4c21)C(=O)N(O)C3=O | 41.2% (inactive)
COc1ccc(-c2ccc(-c3ccc(C(=N)N)cn3)o2)cc1Cl | -59.5% (active)
O=C(O)COc1ccccc1F | 104% (inactive)
CC(=O)n1c(/C(C#N)=C/c2ccc(N(C)C)cc2)cc2ccccc21 | 10.5% (inactive)
COc1ccc(C(c2cc(OC)c(OC)c(OC)c2)n2cncn2)cc1O (stereo not drawn) | -32.5% (active)
